molecular target: AMP-activated protein kinase, AMPK (Homo sapiens) (UniProt P54646+O43741+P54619+Q9UGJ0+Q9Y478+Q13131+Q9UGI9); assay: AMP-dependent Kinase enzyme assay. An in vitro enzyme assay that detects ADP turnover that is directly proportional to AMPK activity. This uses naive AMPK that is activated during the assay with MK-8722; type: functional; set-up: scale not given: direction of the effect not stated beside the values; conditions: 30 µM

Row | Structure (SMILES) | Percent Effect
1 | CCc1cccc2c(CC(=O)N(C)CCN(C)C)c(C)[nH]c12 | 9.67%
2 | CCc1cccnc1NCc1cnc(N2CCOCC2)nc1 | 22.9%
3 | COC(=O)N1C[C@H]2CC[C@@H]1CN(Cc1ccncc1)C2 | 0.146%
4 | Cc1cc(NCCc2c[nH]cn2)nc(-c2cccnc2)n1 | 1.96%
5 | Cn1cc(C2=CCN(CCCC(=O)Nc3ccc(C#N)cc3)CC2)cn1 | 7.78%
6 | COc1ccc(NC(=O)CCN2CC=C(c3cnn(C)c3)CC2)c(C)c1 | 6.63%
7 | O=C(C1CC1)N1CCc2c(ncnc2N2CCN3CCCC3C2)C1 (stereo not given) | -5.38%
8 | CSc1nccc(N2CCC3(CCCN(CC4CC4)C3)C2)n1 (stereo not given) | 2.58%
9 | Cc1nc(N)nc(C)c1CC(=O)N1CCCN(CC2CC2)C(C(C)C)C1 (stereo not given) | -4.33%
10 | CCc1ccc(OCC(=O)N2CCN(CC)CC2)cc1 | -0.678%
11 | COc1ccc2ncn(Cc3ncc[nH]3)c(=O)c2c1 | -1.95%
12 | O=C(NCCOc1cccc(Cl)c1Cl)N1CCC2(CC1)OCCO2 | 1.62%
13 | O=C(N[C@H]1COC[C@@H]1N1CCCC1)c1csc(Cc2ccccc2)n1 | 4.04%
14 | NC1(c2nc(C(F)(F)F)cc(=O)[nH]2)CCCC1 | -4.13%
15 | CC(C)(C)c1cc(=O)[nH]c(C2(N)CCCC2)n1 | 3.52%
16 | CSc1ccccc1C(=O)C1CCCN(Cc2cc(C(C)C)[nH]n2)C1 (stereo not given) | 6.61%
17 | CS(=O)(=O)c1ccc(CC(=O)N2CCN3CCNC(=O)C3C2)cc1 (stereo not given) | -2.22%
18 | CC(Cc1cccc(F)c1)NCc1cnc(N2CCN(C)CC2)nc1 (stereo not given) | 8.49%
19 | CC(C)[C@@H]1CN(C(=O)C2(c3ccccc3)CCN(C)CC2)C[C@H]1N(C)C | -5.45%
20 | Cc1ccc(NC(=O)CNC(C)Cc2ccsc2)cc1F (stereo not given) | -6.2%

Row | Structure (SMILES) | Percent Effect
21 | O=C(c1ccnc(-n2cnnc2)c1)N1CCCC2(CCNC2)C1 (stereo not given) | -3.71%
22 | O=C(N1CCCC1)N1C[C@H]2CC[C@@H]1CN(Cc1ccncc1)C2 | 2.18%
23 | CC(C)c1ccccc1OCCNC(=O)N1CCC2(CC1)OCCO2 | -2.79%
24 | O=C(NC1CC1)[C@H]1CN(Cc2ccccc2)C[C@@H]1C(=O)c1ccccc1 | 12.8%
25 | COc1ccc(CC(C)Nc2cccc(F)c2)cc1 (stereo not given) | 4.95%
26 | COc1ncnc(N)c1CNCCc1ccccc1 | -4.78%
27 | CC(C)(C)c1cc(=O)[nH]c(C2(N)CCCCC2)n1 | 2.04%
28 | O=C(NCCc1c[nH]cn1)c1ccccc1C1CCNC1 (stereo not given) | -4.12%
29 | CSc1ccccc1C(=O)C1CCCN(Cc2ccccn2)C1 (stereo not given) | 18.7%
30 | CCN1CCN(C(=O)COc2ccc(CN(C)S(C)(=O)=O)cc2)CC1 | -0.955%
31 | Cc1nc(CC(=O)N2CCCC(N(C)Cc3ccccc3)C2)cs1 (stereo not given) | 6.8%
32 | Cc1cc(C)c2[nH]c(C)c(CC(=O)N(C)CCN(C)C)c2c1 | 3.2%
33 | O=C(C1CCOCC1)N1C[C@H]2CC[C@@H]1CN(Cc1ccncc1)C2 | 0.59%
34 | O=C(N[C@H]1COC[C@@H]1N1CCCC1)c1csc(-c2cccs2)n1 | 2.31%
35 | O=C(O)[C@H]1CN(Cc2ccccc2)C[C@@H]1C(=O)c1ccccc1 | 12.8%
36 | COc1ccc(Cl)cc1CN(C)C(=O)CN1C(=O)CCC1C (stereo not given) | 6.65%
37 | CCOCCC(=O)N1C[C@H]2CC[C@@H]1CN(Cc1ccncc1)C2 | 3.36%
38 | O=C(N[C@H]1CN2CCC1CC2)c1cc(Cn2cnc3ccccc32)[nH]n1 | -6.79%
39 | CC(C)c1cc(N2CCCC3(CCN(C)C3)C2)ncn1 (stereo not given) | 1.53%
40 | Cn1ncc2c(NC3CN4CCC3CC4)nc(-c3ccncc3)nc21 (stereo not given) | 5.93%

From ChEMBL document CHEMBL3988442, “University of Dundee, Small-Polar-MMV Screening Library” (2021)
